APP 5UTR inh – APP translation inhibition; inhibition, % at 2 µM; SH-SY5Y APP 5'UTR-luciferase reporter, luminescence; actives 0.82% (n = 190,000);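 active = inhibition above a set limit, derived from the sample mean plus 3 SD, cut at about 45% in these data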
BaF3 tox – counter-screen for JAK2V617F inhibitors: parental Ba/F3 viability inhibitors. actives 1.1% (n = 220,000). AID 1486. inhibition, % at 5.6 µM. CellTiter-Glo ATP luminescence;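 active = inhibition above a per-campaign cutoff, the mean inhibition of all tested compounds plus 3 SD, cut at about 27% in these data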
Ba/F3 V617F tox – reduce viability of Ba/F3 cells dependent on JAK2V617F; Ba/F3 EpoR-JAK2V617F viability, ATP luminescence; inhibition, % at 5.6 µM; actives 1.1% (n = 220,000);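 active = inhibition above the campaign mean plus 3 SD over all tested compounds, cut at about 24% in these data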;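 note: cytokine-independent growth of Ba/F3 cells driven by EpoR plus mutant JAK2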
IEC-6 tox-1 – kills IEC-6 intestinal cells in KLF5 counter-screen. inhibition, % at 5 µM. actives 0.78% (n = 290,000). IEC-6 cytotoxicity, luminescence viability
KLF5 inhibitor – kruppel-like factor 5 inhibition | DLD-1 KLF5 promoter-luciferase reporter, luminescence | actives 0.23% (n = 290,000) | inhibition, % at 5 µM | AID 1700;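 active = inhibition above a per-plate limit of that plate's mean compound inhibition plus 3 SD, cut at about 60% in these data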;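 note: higher means less KLF5 promoter-driven luciferase light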
KLF5 inh confirm – KLF5 inhibition, confirmation assay; shares compounds with KLF5 inhibitor; DLD-1 KLF5 promoter firefly luciferase reporter, luminescence; AID 1834; inhibition, % at 4 µM; actives 79% (n = 610);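 active = inhibition above a set limit taken from the earlier primary screen, cut at about 63% in these data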
IEC-6 tox-2 – kills rat IEC-6 cells in KLF5 counter-screen; inhibition, % at 4 µM; shares compounds with KLF5 inhibitor; AID 1905; IEC-6 rat intestinal cells, viability luminescence; actives 56% (n = 610); in the data active = inhibition above about 23%;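 note: cells exposed to compounds for 48 hours before viability read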
IEC-6 tox confirm – confirmation of cytotoxic compounds in rat IEC-6 intestinal epithelial cells; shares compounds with IEC-6 tox-1; inhibition, % at 5 µM; actives 63% (n = 1,900); AID 1907; IEC-6 rat intestinal epithelial viability, luminescence
Of the large screens only hits and unclear results are named; the others gave an inactive call (follow-up assays come after a bar, where shown). An excerpt weighted towards active compounds, which were near 1.9% of everything screened. Cut-off read from the data, not from the text of the source, unless noted: active = inhibition above about 22%; inactive = the rest.

CCOc1cc(/C=C(\C#N)C(=O)NCc2cccnc2)ccc1O	none
NS(=O)(=O)c1ccc(CCNC(=O)CSc2nnc3ccccn23)cc1	none
Cc1cc(C)c(S(=O)(=O)Nc2ccc3c4c(cccc24)CC3)c(C)c1	APP 5UTR inh 95.2, BaF3 tox 79.4, Ba/F3 V617F tox 76.7, IEC-6 tox-1 89.3, KLF5 inhibitor 70.5 | KLF5 inh confirm 84.2 | IEC-6 tox-2 56.8 | IEC-6 tox confirm 56.1
COc1cccc(CC(=S)N2CCOCC2)c1	none
CCN(CC)S(=O)(=O)c1ccc2[nH]c(=O)c3ccccc3c2c1	none (no result: APP 5UTR inh, BaF3 tox, Ba/F3 V617F tox)
COc1ccccc1-c1cc(C(F)(F)F)nc(S(C)(=O)=O)n1	none
CCCC(=O)NC(c1ccc(N(C)C)cc1)c1ccc2cccnc2c1O (stereo unspecified)	IEC-6 tox-1 63, KLF5 inhibitor 82 (no result: APP 5UTR inh, BaF3 tox, Ba/F3 V617F tox) | KLF5 inh confirm 88 | IEC-6 tox-2 76 | IEC-6 tox confirm 81
CCN(CC)S(=O)(=O)c1ccc(OCCNS(C)(=O)=O)cc1	none
C/C(=N\NC(=O)c1c(C)nc2ccccn12)c1ccc(O)cc1O	IEC-6 tox-1 28.4, KLF5 inhibitor 68.6 (no result: APP 5UTR inh, BaF3 tox, Ba/F3 V617F tox) | KLF5 inh confirm 83.6 | IEC-6 tox-2 39.2 | IEC-6 tox confirm 35.9
Cc1ccc(N(CC(=O)NCc2ccc(Cl)cc2)S(C)(=O)=O)cc1	none (no result: APP 5UTR inh, BaF3 tox, Ba/F3 V617F tox)
FC(F)(F)c1cnc(COc2cc(Cl)cc(Cl)c2)c(Cl)c1	none (no result: APP 5UTR inh)
CCOc1ccc(NC(=O)c2cc(OC)nc3ccccc23)cc1	IEC-6 tox-1 87.7, KLF5 inhibitor 66.0 (no result: APP 5UTR inh, BaF3 tox, Ba/F3 V617F tox) | KLF5 inh confirm 82.3 | IEC-6 tox-2 62.6 | IEC-6 tox confirm 53.1
CC(C)(C)c1ccc(C(=O)CCCSC2=C(C#N)C(c3ccco3)C3=C(CCCC3=O)N2)cc1 (stereo unspecified)	none
CCCC(=O)NC(c1ccc(C)cc1)c1ccc2cccnc2c1O (stereo unspecified)	IEC-6 tox-1 55.4, KLF5 inhibitor 99.2 (no result: APP 5UTR inh, BaF3 tox, Ba/F3 V617F tox) | KLF5 inh confirm 87.1 | IEC-6 tox-2 75.3 | IEC-6 tox confirm 82.8
CCc1ccccc1NC(=S)N(Cc1cccc(C)c1)c1cccnc1	none
COC(=O)c1cc(C(=O)N2CCN(c3cccc(Cl)c3)CC2)cc([N+](=O)[O-])c1	APP 5UTR inh 92.3, BaF3 tox 71.5, Ba/F3 V617F tox 72.7, IEC-6 tox-1 79.4, KLF5 inhibitor 69.6 | KLF5 inh confirm 75.9 | IEC-6 tox-2 55.8 | IEC-6 tox confirm 53.0
O=C(O)c1ccccc1C(=O)c1ccc(-c2ccccc2)cc1	none (no result: APP 5UTR inh, BaF3 tox, Ba/F3 V617F tox)
O=C1[C@@H]2Cc3c([nH]c4ccccc34)C(c3ccc([N+](=O)[O-])cc3)N2C(=O)CN1C1CC1 (stereo partly specified)	IEC-6 tox-1 79.9, KLF5 inhibitor 69.1 (no result: APP 5UTR inh, BaF3 tox, Ba/F3 V617F tox) | KLF5 inh confirm 75.2 | IEC-6 tox-2 44.8 | IEC-6 tox confirm 49.5
CCCCC(=O)NC(c1ccc(Cl)cc1)c1ccc2cccnc2c1O (stereo unspecified)	IEC-6 tox-1 57.3, KLF5 inhibitor 83.9 (no result: APP 5UTR inh, BaF3 tox, Ba/F3 V617F tox) | KLF5 inh confirm 88.5 | IEC-6 tox-2 65.6 | IEC-6 tox confirm 68.5
O=C(Nc1nc2cc3c(cc2s1)OCCO3)c1ccco1	IEC-6 tox-1 22.8, KLF5 inhibitor 86.3 (no result: APP 5UTR inh, BaF3 tox, Ba/F3 V617F tox) | KLF5 inh confirm 81.4 | IEC-6 tox-2 inactive | IEC-6 tox confirm inactive
COc1ccccc1-c1nnc2sc(-c3ccc(N(C)C)cc3)nn12	APP 5UTR inh 96.8, BaF3 tox 79.7, Ba/F3 V617F tox 81.0, IEC-6 tox-1 90.8, KLF5 inhibitor 72.1 | KLF5 inh confirm 90.8 | IEC-6 tox-2 72.0 | IEC-6 tox confirm 72.2
O=C(Nc1ccccc1C(=O)O)c1cc(S(=O)(=O)Nc2ccccc2)ccc1Cl	none (no result: APP 5UTR inh, BaF3 tox, Ba/F3 V617F tox)
CCN(CC)C(=O)CSc1nc2cc3c(cc2c(=O)n1CCCCCC(=O)NCc1ccc(OC)cc1)OCO3	none
CCCCCCCCCCn1ccc(=N)cc1	BaF3 tox 100.3, Ba/F3 V617F tox 99.0, IEC-6 tox-1 65.5, KLF5 inhibitor 86.5 (no result: APP 5UTR inh) | KLF5 inh confirm 70.2 | IEC-6 tox-2 62.3 | IEC-6 tox confirm 72.4
CCC(=O)NC(=S)NNC(=O)c1ccc(OC)cc1	none
Cn1cc(C(=O)NCc2cccs2)c(=O)c2cc(S(=O)(=O)N3CCCC3)ccc21	none
COc1ccc(N2CC(C(=O)Nc3nc4ccc(S(C)(=O)=O)cc4s3)CC2=O)cc1 (stereo unspecified)	none (no result: APP 5UTR inh, BaF3 tox, Ba/F3 V617F tox)
CC[C@@H]1[C@H]2CCCC(=O)N3CC[C@@H](C[C@@H]1Nc1ccccc1)[C@@H]23	none (no result: APP 5UTR inh, BaF3 tox, Ba/F3 V617F tox)
O=C(CN1C(=O)CSc2ncccc21)Nc1cccc(Cl)c1	none (no result: APP 5UTR inh, BaF3 tox, Ba/F3 V617F tox)
O=C(Sc1cccc2cccnc12)c1ccccc1Br	IEC-6 tox-1 102, KLF5 inhibitor 62 (no result: APP 5UTR inh, BaF3 tox, Ba/F3 V617F tox) | KLF5 inh confirm inactive | IEC-6 tox-2 100 | IEC-6 tox confirm 99
CCCC(=O)NC(c1ccco1)c1cc([N+](=O)[O-])c2cccnc2c1O (stereo unspecified)	none
Cc1ccccc1-c1cc2c(nn1)-c1ccccc1C2=O	BaF3 tox 88, Ba/F3 V617F tox 91, IEC-6 tox-1 102, KLF5 inhibitor 102 | KLF5 inh confirm inactive | IEC-6 tox-2 inactive | IEC-6 tox confirm 41
CCCCC(=O)NC(c1ccc(N(C)C)cc1)c1ccc2cccnc2c1O (stereo unspecified)	IEC-6 tox-1 62.2, KLF5 inhibitor 84.5 (no result: APP 5UTR inh, BaF3 tox, Ba/F3 V617F tox) | KLF5 inh confirm 88.5 | IEC-6 tox-2 64.4 | IEC-6 tox confirm 85.9
COc1cc2c(c(OC)c1OC)-c1ccc(OC)c(=O)cc1[C@@H](NC(C)=O)CC2	IEC-6 tox-1 96, KLF5 inhibitor 79 (no result: APP 5UTR inh, BaF3 tox, Ba/F3 V617F tox) | KLF5 inh confirm 88 | IEC-6 tox-2 81 | IEC-6 tox confirm 83
COc1cc(C(=O)Oc2ccc(/C=N/NC(=O)c3ccncc3)cc2)cc(OC)c1OC	none (no result: APP 5UTR inh, BaF3 tox, Ba/F3 V617F tox)
Cc1ccc(C(=O)c2cc([N+](=O)[O-])ccc2N2CCOCC2)c(C)c1	APP 5UTR inh 94, BaF3 tox 84, Ba/F3 V617F tox 76, IEC-6 tox-1 91, KLF5 inhibitor 74 | KLF5 inh confirm 84 | IEC-6 tox-2 70 | IEC-6 tox confirm 59
